These results are taken from paper PMC7862700, “An all-to-all approach to the identification of sequence-specific readers for epigenetic DNA modifications on cytosine”.

Common to all, as to experiment: DAPPL (digital affinity profiling via proximity ligation, sequencing); 10 mM Tris-HCl pH 7.5, 50 mM NaCl, 1 mM DTT, 4% glycerol, room temperature, 30 min; GST-TFs on glutathione beads, 16-mer random dsDNA library, 0.1% formaldehyde crosslink after washing; high values mean tight binding
The target of one test is T1, FLI1 (Homo sapiens, UniProt Q01543 1-452).
T1 sequence: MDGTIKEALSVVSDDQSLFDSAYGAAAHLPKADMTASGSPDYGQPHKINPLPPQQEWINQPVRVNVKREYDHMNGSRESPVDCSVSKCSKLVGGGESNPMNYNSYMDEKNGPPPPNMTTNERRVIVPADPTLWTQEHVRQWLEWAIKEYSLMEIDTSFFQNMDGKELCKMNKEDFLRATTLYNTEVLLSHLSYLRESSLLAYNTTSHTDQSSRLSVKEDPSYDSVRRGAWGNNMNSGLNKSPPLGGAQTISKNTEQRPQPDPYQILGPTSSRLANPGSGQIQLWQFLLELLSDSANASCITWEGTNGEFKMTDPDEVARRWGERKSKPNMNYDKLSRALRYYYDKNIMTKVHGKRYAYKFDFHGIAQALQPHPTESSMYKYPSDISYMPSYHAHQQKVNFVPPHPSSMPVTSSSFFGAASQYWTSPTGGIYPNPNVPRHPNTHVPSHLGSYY
Particulars: protein: recombinant; tags: N-terminal GST; dsDNA, one strand shown. Put shortly: (§1)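 Binding signal is given per hexamer as its read frequency for a factor divided by its frequency in the tag-only sample. GST-fused human transcription factors were expressed in yeast, captured on glutathione beads, barcoded with DNA and pooled with that sample, then incubated with 200 nmole of a 16-mer random double-stranded DNA library in Tris/NaCl/DTT/glycerol buffer for 30 min at room temperature. The pools were then washed, crosslinked, proximity-ligated, amplified by PCR and sequenced on an Illumina NextSeq500.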

The target in the next test is T2, ELK1 (Homo sapiens, UniProt P19419 1-428).
T2 sequence: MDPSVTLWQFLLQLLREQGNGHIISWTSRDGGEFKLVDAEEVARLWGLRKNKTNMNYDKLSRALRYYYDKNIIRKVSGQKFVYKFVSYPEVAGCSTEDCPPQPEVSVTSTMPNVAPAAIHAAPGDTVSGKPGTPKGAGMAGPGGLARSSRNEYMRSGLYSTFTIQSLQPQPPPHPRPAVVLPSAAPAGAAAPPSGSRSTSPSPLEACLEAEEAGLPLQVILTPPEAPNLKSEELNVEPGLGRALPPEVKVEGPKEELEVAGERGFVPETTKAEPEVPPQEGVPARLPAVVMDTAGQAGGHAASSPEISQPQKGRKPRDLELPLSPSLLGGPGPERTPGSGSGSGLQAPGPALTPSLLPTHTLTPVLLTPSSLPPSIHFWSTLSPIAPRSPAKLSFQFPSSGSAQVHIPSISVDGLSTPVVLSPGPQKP
Particulars: protein: recombinant; tags: N-terminal GST; dsDNA, one strand shown. An outline of the steps:
as §1

Another test has as its target T3, GABPA (Homo sapiens, UniProt Q06546 1-454).
T3 sequence: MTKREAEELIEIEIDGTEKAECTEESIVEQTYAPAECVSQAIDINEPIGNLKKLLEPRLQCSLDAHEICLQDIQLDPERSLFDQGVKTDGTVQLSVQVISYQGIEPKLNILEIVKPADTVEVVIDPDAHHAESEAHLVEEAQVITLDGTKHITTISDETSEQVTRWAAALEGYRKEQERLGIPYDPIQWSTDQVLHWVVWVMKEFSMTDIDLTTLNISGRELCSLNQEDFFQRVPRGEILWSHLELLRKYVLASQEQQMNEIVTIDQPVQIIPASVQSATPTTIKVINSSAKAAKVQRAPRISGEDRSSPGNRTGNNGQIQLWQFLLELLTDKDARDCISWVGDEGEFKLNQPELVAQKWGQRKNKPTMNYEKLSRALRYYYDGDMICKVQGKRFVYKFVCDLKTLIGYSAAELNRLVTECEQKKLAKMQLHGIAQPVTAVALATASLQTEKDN
Particulars: protein: recombinant; tags: N-terminal GST; dsDNA, one strand shown. Put shortly: as §1

Another test deals with T4, ERG (Homo sapiens, UniProt P11308 1-479).
T4 sequence: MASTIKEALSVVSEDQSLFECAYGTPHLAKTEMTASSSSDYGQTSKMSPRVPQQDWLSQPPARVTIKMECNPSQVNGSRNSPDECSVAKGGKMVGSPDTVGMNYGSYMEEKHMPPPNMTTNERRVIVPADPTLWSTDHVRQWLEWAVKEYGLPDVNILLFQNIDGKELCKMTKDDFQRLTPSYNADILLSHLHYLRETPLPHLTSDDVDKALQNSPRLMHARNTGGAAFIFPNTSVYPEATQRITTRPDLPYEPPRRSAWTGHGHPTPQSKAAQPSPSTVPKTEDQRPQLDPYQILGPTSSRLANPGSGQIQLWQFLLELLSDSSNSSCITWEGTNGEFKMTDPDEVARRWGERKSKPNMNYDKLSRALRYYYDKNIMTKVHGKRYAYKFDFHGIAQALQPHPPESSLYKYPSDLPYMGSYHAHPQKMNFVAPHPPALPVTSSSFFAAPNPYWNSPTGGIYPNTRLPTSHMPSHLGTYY
Particulars: protein: recombinant; tags: N-terminal GST; dsDNA, one strand shown. An outline of the steps: as §1

In a further test the target is ELF1 (Homo sapiens, UniProt P32519 1-619). Particulars: protein: recombinant; tags: N-terminal GST; dsDNA, one strand shown. Put shortly: as §1
The target of another test is T5, EHF (Homo sapiens, UniProt Q9NZC4 1-300).
T5 sequence: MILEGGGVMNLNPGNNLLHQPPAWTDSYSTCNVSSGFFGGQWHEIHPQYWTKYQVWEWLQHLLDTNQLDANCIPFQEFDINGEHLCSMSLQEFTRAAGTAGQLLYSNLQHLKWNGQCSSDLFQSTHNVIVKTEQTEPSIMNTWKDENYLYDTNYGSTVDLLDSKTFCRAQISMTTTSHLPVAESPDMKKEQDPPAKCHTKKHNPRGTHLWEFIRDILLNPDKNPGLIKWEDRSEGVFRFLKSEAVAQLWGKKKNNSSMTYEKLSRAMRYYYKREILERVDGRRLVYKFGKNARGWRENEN
Particulars: protein: recombinant; tags: N-terminal GST; dsDNA, one strand shown. Put shortly:
as §1

Another test addresses SPI1 (Homo sapiens, UniProt P17947 1-270). Particulars: protein: recombinant; tags: N-terminal GST; dsDNA, one strand shown. An outline of the steps: as §1
Another test deals with SPIB (Homo sapiens, UniProt Q01892 1-262). Particulars: protein: recombinant; tags: N-terminal GST; dsDNA, one strand shown. An outline of the steps:
as §1

In a further test the target is T6, ELK3 (Homo sapiens, UniProt P41970 1-407).
T6 sequence: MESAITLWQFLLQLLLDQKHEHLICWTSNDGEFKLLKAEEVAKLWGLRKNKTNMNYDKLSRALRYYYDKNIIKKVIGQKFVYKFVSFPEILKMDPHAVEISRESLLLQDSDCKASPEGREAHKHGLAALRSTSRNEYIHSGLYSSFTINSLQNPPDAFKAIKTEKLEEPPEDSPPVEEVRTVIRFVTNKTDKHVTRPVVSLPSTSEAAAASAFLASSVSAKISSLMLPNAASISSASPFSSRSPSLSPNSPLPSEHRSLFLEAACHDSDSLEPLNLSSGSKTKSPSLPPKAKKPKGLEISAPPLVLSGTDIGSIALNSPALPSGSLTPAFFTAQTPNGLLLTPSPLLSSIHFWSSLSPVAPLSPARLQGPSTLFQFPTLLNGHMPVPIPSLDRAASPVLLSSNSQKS
Particulars: protein: recombinant; tags: N-terminal GST; dsDNA, one strand shown. An outline of the steps:
as §1

Another test has as its target T7, FEV (Homo sapiens, UniProt Q99581 1-238).
T7 sequence: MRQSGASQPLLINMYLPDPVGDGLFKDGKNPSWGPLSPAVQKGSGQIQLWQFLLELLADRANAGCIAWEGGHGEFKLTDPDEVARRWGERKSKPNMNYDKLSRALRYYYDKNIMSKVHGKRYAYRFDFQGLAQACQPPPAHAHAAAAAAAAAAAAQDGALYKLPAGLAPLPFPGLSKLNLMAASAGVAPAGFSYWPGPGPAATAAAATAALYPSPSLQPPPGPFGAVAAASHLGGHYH
To be noted: protein: recombinant; tags: N-terminal GST; dsDNA, one strand shown. An outline of the steps:
as §1

Another test has as its target ETV5 (Homo sapiens, UniProt P41161 1-510). To be noted: protein: recombinant; tags: N-terminal GST; dsDNA, one strand shown. An outline of the steps:
as §1

The next test has as its target HSF1 (Homo sapiens, UniProt Q00613 1-529). Particulars: protein: recombinant; tags: N-terminal GST; chain copies: 3; dsDNA, one strand shown. Put shortly:
as §1

The target in the next test is T8, SPIC (Homo sapiens, UniProt Q8N5J4 1-248).
T8 sequence: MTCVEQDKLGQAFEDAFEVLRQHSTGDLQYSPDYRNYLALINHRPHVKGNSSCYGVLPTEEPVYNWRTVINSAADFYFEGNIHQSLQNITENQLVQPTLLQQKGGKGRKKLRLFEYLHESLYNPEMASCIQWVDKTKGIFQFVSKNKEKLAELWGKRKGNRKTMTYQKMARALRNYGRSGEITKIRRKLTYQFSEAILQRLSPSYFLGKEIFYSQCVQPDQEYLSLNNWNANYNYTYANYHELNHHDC
Particulars: protein: recombinant; tags: N-terminal GST; dsDNA, one strand shown. Put shortly:
as §1

The target in another test is ELF4 (Homo sapiens, UniProt Q99607 1-663). Particulars: protein: recombinant; tags: N-terminal GST; dsDNA, one strand shown. Put shortly:
as §1

The target of the next test is T9, ELK4 (Homo sapiens, UniProt P28324-2 1-405).
T9 sequence: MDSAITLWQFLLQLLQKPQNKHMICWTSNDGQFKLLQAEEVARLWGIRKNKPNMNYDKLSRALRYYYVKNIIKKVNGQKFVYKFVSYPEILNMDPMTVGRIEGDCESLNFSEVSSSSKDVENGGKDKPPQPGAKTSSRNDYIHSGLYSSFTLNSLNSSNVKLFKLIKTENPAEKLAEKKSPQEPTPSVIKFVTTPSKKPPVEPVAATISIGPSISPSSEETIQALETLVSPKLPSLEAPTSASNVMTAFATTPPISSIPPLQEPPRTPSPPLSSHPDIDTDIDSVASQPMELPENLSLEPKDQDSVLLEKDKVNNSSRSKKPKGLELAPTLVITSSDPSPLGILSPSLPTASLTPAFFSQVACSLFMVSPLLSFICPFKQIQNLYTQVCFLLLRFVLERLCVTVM
To be noted: protein: recombinant; tags: N-terminal GST; dsDNA, one strand shown. An outline of the steps:
as §1

A further test concerns the target T10, ETV2 (Homo sapiens, UniProt O00321 1-342).
T10 sequence: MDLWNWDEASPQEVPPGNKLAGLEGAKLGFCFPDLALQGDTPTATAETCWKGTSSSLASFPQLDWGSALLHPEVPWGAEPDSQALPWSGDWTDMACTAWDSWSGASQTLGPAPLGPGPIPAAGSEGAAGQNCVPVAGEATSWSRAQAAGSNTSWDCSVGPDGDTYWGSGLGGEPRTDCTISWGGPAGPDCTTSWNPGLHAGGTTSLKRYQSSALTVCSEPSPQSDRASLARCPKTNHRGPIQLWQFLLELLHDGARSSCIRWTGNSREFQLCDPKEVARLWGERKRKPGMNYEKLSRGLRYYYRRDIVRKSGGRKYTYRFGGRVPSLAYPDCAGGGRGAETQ
To be noted: protein: recombinant; tags: N-terminal GST; dsDNA, one strand shown. Put shortly:
as §1

The target in a further test is T11, ELF3 (Homo sapiens, UniProt P78545 1-371).
T11 sequence: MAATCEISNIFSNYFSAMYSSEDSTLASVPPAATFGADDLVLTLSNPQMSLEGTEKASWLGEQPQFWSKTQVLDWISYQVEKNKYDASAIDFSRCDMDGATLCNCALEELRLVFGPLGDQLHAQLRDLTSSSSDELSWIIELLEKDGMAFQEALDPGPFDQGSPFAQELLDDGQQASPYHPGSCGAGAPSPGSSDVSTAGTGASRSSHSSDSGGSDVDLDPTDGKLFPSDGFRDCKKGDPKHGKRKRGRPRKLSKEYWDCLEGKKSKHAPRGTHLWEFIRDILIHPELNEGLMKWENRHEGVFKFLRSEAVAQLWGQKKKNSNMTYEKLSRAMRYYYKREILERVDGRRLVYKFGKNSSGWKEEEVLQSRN
Particulars: protein: recombinant; tags: N-terminal GST; dsDNA, one strand shown. Put shortly: as §1

Another test has as its target CRX (Homo sapiens, UniProt O43186 1-299). To be noted: protein: recombinant; tags: N-terminal GST; dsDNA, one strand shown. An outline of the steps:
as §1

In a further test the target is ETV1 (Homo sapiens, UniProt P50549 1-477). Particulars: protein: recombinant; tags: N-terminal GST; dsDNA, one strand shown. An outline of the steps: as §1
Sequence of ETV1 (P50549 whole entry): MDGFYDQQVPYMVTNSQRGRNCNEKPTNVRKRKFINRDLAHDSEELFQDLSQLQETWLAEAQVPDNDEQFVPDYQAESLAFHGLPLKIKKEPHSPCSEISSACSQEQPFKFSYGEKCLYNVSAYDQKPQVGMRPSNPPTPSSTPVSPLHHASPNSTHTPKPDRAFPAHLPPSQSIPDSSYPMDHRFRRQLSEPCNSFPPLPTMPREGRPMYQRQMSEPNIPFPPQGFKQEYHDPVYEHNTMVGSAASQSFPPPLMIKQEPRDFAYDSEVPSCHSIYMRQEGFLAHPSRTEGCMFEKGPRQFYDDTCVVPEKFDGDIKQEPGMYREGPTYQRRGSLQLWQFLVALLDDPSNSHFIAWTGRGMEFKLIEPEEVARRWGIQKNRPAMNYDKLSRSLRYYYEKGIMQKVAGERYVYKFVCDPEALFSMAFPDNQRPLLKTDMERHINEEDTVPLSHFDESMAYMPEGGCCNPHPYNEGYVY

Sequence of ELF4 (Q99607 whole entry): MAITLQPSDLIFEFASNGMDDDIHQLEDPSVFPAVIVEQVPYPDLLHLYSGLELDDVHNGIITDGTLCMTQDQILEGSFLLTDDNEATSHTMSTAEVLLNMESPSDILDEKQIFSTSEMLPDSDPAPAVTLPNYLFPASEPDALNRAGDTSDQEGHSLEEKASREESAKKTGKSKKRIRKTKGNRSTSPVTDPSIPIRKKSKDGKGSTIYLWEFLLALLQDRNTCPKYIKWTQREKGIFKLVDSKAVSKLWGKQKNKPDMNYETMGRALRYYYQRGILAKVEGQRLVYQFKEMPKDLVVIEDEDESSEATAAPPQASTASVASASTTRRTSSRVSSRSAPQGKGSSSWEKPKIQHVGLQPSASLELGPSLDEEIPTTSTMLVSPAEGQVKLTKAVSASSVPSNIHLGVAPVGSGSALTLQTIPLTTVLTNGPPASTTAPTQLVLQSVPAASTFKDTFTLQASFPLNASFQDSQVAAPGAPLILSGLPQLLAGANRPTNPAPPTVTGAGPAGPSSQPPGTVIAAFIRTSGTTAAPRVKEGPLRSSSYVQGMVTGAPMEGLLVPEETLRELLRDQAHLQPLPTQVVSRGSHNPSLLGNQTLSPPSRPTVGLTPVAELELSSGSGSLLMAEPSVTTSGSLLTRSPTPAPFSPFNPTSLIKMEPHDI
Sequence of SPIB (Q01892 whole entry): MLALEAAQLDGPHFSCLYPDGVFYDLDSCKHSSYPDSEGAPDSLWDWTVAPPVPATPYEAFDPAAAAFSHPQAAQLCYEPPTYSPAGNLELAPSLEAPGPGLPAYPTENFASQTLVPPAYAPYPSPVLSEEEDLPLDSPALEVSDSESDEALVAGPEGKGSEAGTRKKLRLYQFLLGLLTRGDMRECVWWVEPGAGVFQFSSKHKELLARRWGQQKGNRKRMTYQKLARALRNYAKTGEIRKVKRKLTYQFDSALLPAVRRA
Sequence of ELF1 (P32519 whole entry): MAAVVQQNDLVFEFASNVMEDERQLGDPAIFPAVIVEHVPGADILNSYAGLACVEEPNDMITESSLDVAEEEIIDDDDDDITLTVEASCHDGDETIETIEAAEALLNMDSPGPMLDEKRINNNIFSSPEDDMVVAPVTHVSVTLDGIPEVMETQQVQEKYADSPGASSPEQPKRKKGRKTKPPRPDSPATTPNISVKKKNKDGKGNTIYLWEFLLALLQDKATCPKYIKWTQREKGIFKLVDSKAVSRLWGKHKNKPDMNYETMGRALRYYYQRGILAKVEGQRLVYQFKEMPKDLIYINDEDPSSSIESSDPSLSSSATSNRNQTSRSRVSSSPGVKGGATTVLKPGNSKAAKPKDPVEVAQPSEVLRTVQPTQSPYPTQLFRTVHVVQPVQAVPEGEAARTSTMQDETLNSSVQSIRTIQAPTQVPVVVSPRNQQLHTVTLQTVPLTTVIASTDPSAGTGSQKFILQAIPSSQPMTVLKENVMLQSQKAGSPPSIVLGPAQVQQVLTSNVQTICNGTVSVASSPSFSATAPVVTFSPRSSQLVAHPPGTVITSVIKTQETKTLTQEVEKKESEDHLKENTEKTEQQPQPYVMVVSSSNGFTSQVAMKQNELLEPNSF
Sequence of HSF1 (Q00613 whole entry): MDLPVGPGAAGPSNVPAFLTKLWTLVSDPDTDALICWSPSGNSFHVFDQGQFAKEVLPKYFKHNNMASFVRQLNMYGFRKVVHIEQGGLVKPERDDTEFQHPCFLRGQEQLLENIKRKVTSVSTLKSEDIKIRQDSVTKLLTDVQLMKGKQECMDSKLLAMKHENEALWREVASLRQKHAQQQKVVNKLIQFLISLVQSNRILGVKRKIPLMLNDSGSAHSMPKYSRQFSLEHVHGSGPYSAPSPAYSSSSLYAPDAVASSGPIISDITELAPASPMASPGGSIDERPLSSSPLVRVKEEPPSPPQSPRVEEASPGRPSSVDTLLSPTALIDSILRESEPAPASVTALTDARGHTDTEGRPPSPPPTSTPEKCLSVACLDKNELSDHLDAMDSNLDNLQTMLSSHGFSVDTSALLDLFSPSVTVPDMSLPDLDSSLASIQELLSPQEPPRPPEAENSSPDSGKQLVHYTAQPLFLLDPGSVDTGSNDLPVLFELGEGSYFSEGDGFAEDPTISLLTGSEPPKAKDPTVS
Sequence of CRX (O43186 whole entry): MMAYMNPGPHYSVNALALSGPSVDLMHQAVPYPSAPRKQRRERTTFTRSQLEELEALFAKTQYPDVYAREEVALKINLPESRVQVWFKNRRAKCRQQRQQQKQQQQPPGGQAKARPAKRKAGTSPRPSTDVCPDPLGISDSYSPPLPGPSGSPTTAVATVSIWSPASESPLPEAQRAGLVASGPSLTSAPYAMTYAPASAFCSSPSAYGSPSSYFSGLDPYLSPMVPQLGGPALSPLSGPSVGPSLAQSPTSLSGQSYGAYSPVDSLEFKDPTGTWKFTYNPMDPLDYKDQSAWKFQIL
Sequence of ETV5 (P41161 whole entry): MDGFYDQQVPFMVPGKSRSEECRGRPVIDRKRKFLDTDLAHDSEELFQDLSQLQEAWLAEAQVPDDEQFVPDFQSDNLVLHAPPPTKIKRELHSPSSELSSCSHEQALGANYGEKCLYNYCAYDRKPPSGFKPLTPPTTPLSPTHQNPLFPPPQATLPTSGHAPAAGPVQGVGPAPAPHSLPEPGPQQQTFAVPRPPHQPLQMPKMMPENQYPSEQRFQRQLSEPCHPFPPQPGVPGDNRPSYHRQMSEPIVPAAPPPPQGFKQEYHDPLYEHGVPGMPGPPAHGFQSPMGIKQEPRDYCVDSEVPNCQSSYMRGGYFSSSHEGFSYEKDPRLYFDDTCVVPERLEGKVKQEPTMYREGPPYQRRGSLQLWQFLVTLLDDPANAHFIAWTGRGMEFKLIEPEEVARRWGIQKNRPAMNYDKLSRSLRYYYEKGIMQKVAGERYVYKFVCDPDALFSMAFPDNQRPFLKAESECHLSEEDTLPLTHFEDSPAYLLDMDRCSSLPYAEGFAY

For CGAAAC, the binding signal with FLI1 is 1.14 fold enrichment (6-mer frequency, TF over GST control); in the test with ELK1, 1.15 fold enrichment (6-mer frequency, TF over GST control); with GABPA it was 1.08 fold enrichment (6-mer frequency, TF over GST control); with ERG, 1.21 fold enrichment (6-mer frequency, TF over GST control); with ELF1, 1.23 fold enrichment (6-mer frequency, TF over GST control); in the test with EHF it was 1.17 fold enrichment (6-mer frequency, TF over GST control). Moreover, the binding signal with SPI1 is 1.21 fold enrichment (6-mer frequency, TF over GST control); with SPIB, 1.16 fold enrichment (6-mer frequency, TF over GST control); with ELK3, 1.07 fold enrichment (6-mer frequency, TF over GST control); in the test with FEV, 1.2 fold enrichment (6-mer frequency, TF over GST control); with ETV5 it was 1.25 fold enrichment (6-mer frequency, TF over GST control); with HSF1 it was 1.58 fold enrichment (6-mer frequency, TF over GST control). The binding signal in the test with SPIC was 1.27 fold enrichment (6-mer frequency, TF over GST control); with ELF4, 1.2 fold enrichment (6-mer frequency, TF over GST control); in the test with ELK4, 1.15 fold enrichment (6-mer frequency, TF over GST control); with ETV2 it was 1.22 fold enrichment (6-mer frequency, TF over GST control); with ELF3 it was 1.15 fold enrichment (6-mer frequency, TF over GST control); with CRX it was 1.02 fold enrichment (6-mer frequency, TF over GST control). Further, the binding signal with ETV1 was 1.21 fold enrichment (6-mer frequency, TF over GST control).
